# Screening results from PubChem.
# This is one part of a sample in which hits are shown more often than they occur.
# DUSP3 inh: VHR1 phosphatase inhibitors, primary screen, biochemical, colorimetric, HTS. recombinant VHR phosphatase, colorimetric substrate read-out. AID 1992, 2009. Dual specificity protein phosphatase 3 (Homo sapiens), P51452. 50,000 tested, 0.7% active. inhibition, % at 20 µM; in the data active = inhibition above about 60%
# Target sequence (P51452 whole entry, looked up): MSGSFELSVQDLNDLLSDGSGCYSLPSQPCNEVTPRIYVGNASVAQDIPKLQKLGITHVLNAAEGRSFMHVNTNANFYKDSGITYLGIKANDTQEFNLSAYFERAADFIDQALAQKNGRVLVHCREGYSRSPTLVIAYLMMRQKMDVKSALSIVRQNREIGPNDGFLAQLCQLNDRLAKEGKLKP
# Numbers stand for hits; . = inactive.
SMILES,DUSP3 inh
Cc1cc(/C=C2/SC(=O)NC2=O)c(C)n1-c1cccc(Cl)c1,.
Cc1ccc(NC(=O)c2oc3ccc(Cl)cc3c2C)c([N+](=O)[O-])c1,.
Cc1ccc(-c2ccc(C=C3C(=O)NC(=S)NC3=O)o2)c(Br)c1,.
COc1ccccc1-c1cc(C(=O)O)c2ccccc2n1,.
Cc1ccc(N2C(=O)c3ccc(-c4nc5c(C)cccc5c(=O)o4)cc3C2=O)cc1C,.
O=[N+]([O-])/N=C1/NCN(Cc2ccccc2)CN1Cc1ccccc1,.
CCCOc1cc2oc(=O)c3c(c2cc1Cl)CCCC3,.
O=C(Cn1cc(C=C2C(=O)NC(=S)NC2=O)c2ccccc21)Nc1ccccc1,.
Cn1/c(=N/N=C/C=C/c2ccco2)sc2ccccc21,114
C=CCN1C(=O)/C(=C\c2cn(Cc3ccc([N+](=O)[O-])cc3)c3ccccc23)C(=O)NC1=S,83
COc1ccccc1N1C(=O)NC(=O)/C(=C/c2ccc(OC)c3ccccc23)C1=O,.
CC(C)=C1C(=O)NN(c2ccc(C)c(Cl)c2)C1=O,.
C=CCN1C(=O)/C(=C\c2ccc(C)o2)C(=O)NC1=S,.
CCC(CC)NCc1cccc([N+](=O)[O-])c1,.
CC(=O)NC(c1ccc(Cl)cc1)c1c(O)ccc2ccccc12 (stereo unspecified),.
Cc1cccc(C)c1-n1c(C)cc(/C=N/NC(=O)c2ccncc2)c1C,.
O=C(CC1S/C(=N\N=C\c2ccccc2)NC1=O)Nc1ccc(Cl)cc1Cl (stereo unspecified),.
CCOC(=O)c1c(NC(=S)Nc2ccccc2)sc2c1CCCCC2,.
CCn1cc(/C=C2\C(=O)NC(=O)N(c3ccccc3)C2=O)c2ccccc21,.
CCOC(=O)C1NN=C(C(=O)c2ccc(OC)cc2)C1c1ccccc1Cl (stereo unspecified),.
COc1cccc(-c2cc(C(=O)Nc3nc4ccccc4s3)c3ccccc3n2)c1,68
CC1=C(C(=O)Nc2cccc(C)c2)C(c2ccc3c4c(cccc24)CC3)NC(=S)N1 (stereo unspecified),.
CCOc1cc(/C=N/NC(=O)Cc2cccc3ccccc23)cc(I)c1O,.
Cc1ccc(S(=O)(=O)n2cc(C=C3C(=O)NC(=S)NC3=O)c3ccccc32)cc1,.
O=C1CC(=O)N(c2ccc(Cl)c(Cl)c2)C(=S)N1,73
SMILES,DUSP3 inh
CCc1ccc(-n2c(C)cc(/C=N/NC(=O)c3ccncc3)c2C)cc1,87
CN(C)c1ccc(/C=C/C=N/N=c2\sc3ccccc3n2C)cc1,.
O=C(CCCN1C(=O)/C(=C\c2cccs2)SC1=S)Nc1ccc(F)c(Cl)c1,.
Cc1cc(C)cc(-n2c(C)cc(C=C3SC(=S)NC3=O)c2C)c1,.
O=C1NN(c2ccccc2)C(=O)/C1=C\C=C\c1ccccc1,.
COc1ccc(C(=O)N/C(=C\c2cccc([N+](=O)[O-])c2)C(=O)NCC(C)C)cc1,.
Brc1ccc(OCCOc2ccc(/C=N/n3cnnc3)cc2)cc1,114
COC(=O)CN1C(=O)/C(=C\c2ccc(Cl)cc2)SC1=S,.
CCc1c(C)sc(NC(=O)c2ccc(Cl)cc2)c1C(N)=O,.
O=C(Nc1ccc(Cl)c(-c2nc3ccccc3[nH]2)c1)c1cc2ccccc2o1,.
O=C(Nc1ccccc1C(F)(F)F)c1cccc(OCc2ccccc2)c1,114.0
COc1ccc(C2=CC(c3cccs3)C=C(c3ccc(OC)cc3)O2)cc1,60.0
O=c1[nH]c(/C=C/c2ccc(N3CCOCC3)c([N+](=O)[O-])c2)c([N+](=O)[O-])c(=O)[nH]1,80
O/N=C1/CCCc2c1[nH]c1ccccc21,.
O=C1NC(=S)N(c2ccccc2F)C(=O)/C1=C/c1ccc(I)o1,86
COC(=O)c1cccc(NC(=O)c2c(Cl)ccc(Cl)c2OC)c1,.
O=C1NC(=S)N(c2ccc(F)cc2)C(=O)/C1=C/c1ccc(-c2cccc(C(=O)O)c2)o1,86
CC(=O)/C(=C1\NC(C)(C)Cc2ccccc21)c1ccccc1,.
COc1ccc2c(c1)OCC/C2=N/OC(=O)c1ccc(OC)c([N+](=O)[O-])c1,.
Cc1ccc(-n2cc(/C=c3\sc4nc5cc(C)c(C)cc5n4c3=O)cn2)cc1C,.
Cc1ccc(NC(=O)CN(c2cc(Cl)cc(Cl)c2)S(C)(=O)=O)c(C)c1,.
COC(=O)C1=C(C)N(C)C(C)=C(C(=O)OC)C1c1cc(OC)ccc1OC,.
Cc1cccc(NC(=O)C2C(c3ccccc3)=C2c2ccccc2)c1C,.
C=CCOC(=O)C1=C(C)NC(C)=C(C(=O)OCC=C)C1c1ccc(OC)c(OC)c1,.
O=S(=O)(Nc1cc(Cl)c(O)c2ccccc12)c1ccc(F)cc1,.
SMILES,DUSP3 inh
CCCOC(=O)c1ccc(NC(=O)c2ccc(-c3cccc(Cl)c3)o2)cc1,109
COc1cccc(C2CC(=O)Nc3c2cc(Br)c2ccccc32)c1OC (stereo unspecified),.
Cc1sc(NC(=O)CCC2CCCCC2)nc1-c1ccccc1,.
CC(=O)Nc1nonc1-c1nc2ccccc2n1Cc1ccccc1,.
CC(C)NC(=O)C1C(c2ccccc2)=C1c1ccccc1,120
O=C1/C(=C\c2ccc(-c3cccc(Cl)c3)o2)SC(=S)N1CCS(=O)(=O)O,91
COc1ccc(-c2cc(C(=O)NCCc3ccccc3)c3ccccc3n2)c(OC)c1,102
COc1cccc(-c2cc(C(=O)Nc3ncccn3)c3ccccc3n2)c1,.
CCOC(=O)C1=NNC(C(=O)c2ccccc2)C1c1ccc(Br)cc1 (stereo unspecified),.
COc1ccc(Cl)cc1/C=C1/C(=O)NN(c2cccc(Br)c2)C1=O,.
COc1ccc(C(C2=C(O)CC(C)(C)CC2=O)C2=C(O)CC(C)(C)CC2=O)cc1CO,.
C=CCN1C(=O)/C(=C\c2ccc(-c3ccc(C)cc3Br)o2)C(=O)NC1=S,88
COc1ccc(CNC(=O)CCc2ccccc2)cc1,.
COc1cccc(/C=C2\N=C(c3ccccc3OC)OC2=O)c1,.
CCOc1cccc(=Nc2ccc(NC(C)=O)cc2)c2c(C)oc(C)c12,.
Cn1c(-c2ccc(-c3nc4cnccc4n3C)cc2)nc2cnccc21,71.0
CCC(CO)N=Cc1c(O)n(-c2c(Cl)cccc2Cl)c2ccccc12 (stereo unspecified),97.5
CC(C)(C)NC(=O)CN(c1ccc(Br)cc1)S(C)(=O)=O,.
C=CCN1C(=O)/C(=C/c2ccccc2Cl)C(=O)NC1=S,.
O=C(Nc1cccc(-c2nc3ccccc3[nH]2)c1)c1ccc2c(c1)OCCO2,.
CC1(C)CC(=O)C(C2(O)C(=O)Nc3ccc(Br)cc32)CO1 (stereo unspecified),.
COc1ccc(-c2cc(C(=O)NCCc3ccc(OC)c(OC)c3)c3ccccc3n2)c(OC)c1,.
O=C(Nc1nccs1)C1(c2ccccc2)CC1(Cl)Cl (stereo unspecified),.
CCOc1ccccc1C1C(C(=O)OC)=CNC=C1C(=O)OC,.
COc1ccc(-c2cc(C(=O)NCCc3ccccc3)c3ccccc3n2)cc1OC,.
SMILES,DUSP3 inh
O=C(/C=C/c1ccc2c(c1)OCCO2)c1c(-c2ccccc2)c2cc(Br)ccc2[nH]c1=O,.
O=C(Nc1ccc(Br)cc1)C1C(c2ccccc2)=C1c1ccccc1,.
CCOC(=O)COc1ccccc1/C=N/NC(=O)COc1cccc(Br)c1,.
CCOC(=O)c1c(NC(=O)c2ccc(OC)c(OC)c2)sc(C(=O)N(CC)CC)c1C,.
CCn1c(O)c(N=NC(=O)c2ccccc2Cl)c2ccccc21,.
Cc1ccc(N2C(=O)CC(=O)NC2=S)cc1,.
O=C(Nc1ccccc1C(F)(F)F)c1ccc2ccccc2c1,.
